# Sampled rows, rich in hits. Any-hit rate of the full collection: about 21%.
# Cycloheximide cs: Cycloheximide Counterscreen for Small Molecule Inhibitors of Shiga Toxin; 12% of 300,000 active; cell reporter, cycloheximide protein synthesis inhibition counterscreen; AID 2314, 2010; max response, %; in the data active means max response mostly above about 13%, no sharp cut-off; inactive means mostly below about 14%; further: read at 38.3 µM for the half of the compounds with a filed dose; 0% is about no effect
# SARS PLpro yeast: qHTS of Yeast-based Assay for SARS-CoV PLP | 0.19% of 330,000 active | S. cerevisiae expressing SARS-CoV PLpro, growth rescue | Potency, µM (top dose mostly 32.9 µM), inactives show top-dose activity, positive = growth rescue, most hits filed as activators; further: potency means the concentration at half of the fitted maximal effect; 0% is about no effect; nearly all actives have a fitted effect of over 55% in size
# Pf growth 96h: Primary qHTS for delayed death inhibitors of the malarial parasite plastid, 96 hour incubation; Potency, µM (titrated, usually from 28.7 µM), without a hit: top-dose activity change, negative = inhibition, actives largely listed as inhibitors; P. falciparum luciferase reporter growth, 96 h; 6.9% of 320,000 active; active means well fitted inhibition curve with a large enough effect; inconclusive means small, poorly fitted or top-dose-only effect, or another doubt; inactive means no such curve, though single readings can be large or run the other way; further: potency means the concentration at half of the fitted maximal effect; on the % scale 0 is the no-effect control and ±100 the full control effect
#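 P. falciparum expressing integrated firefly luciferase grown in erythrocytes (2% hematocrit, 0.05% parasitemia final) with compounds for 96 hours at 37 C, 5% CO2. Growth inhibition read as loss of luminescence after adding luciferase detection reagent.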
# Shiga inhibitor: A qHTS for Small Molecule Inhibitors of Shiga Toxin | Vero cells, Shiga toxin protein synthesis inhibition reporter | 9.2% of 290,000 active | AID 2315, 2010 | inhibition, % at 38.7 µM; in the data active means inhibition mostly above about 28%, no sharp cut-off; inactive means mostly below about 43%; further: 0% is about no effect
# NS1 inh: qHTS Assay for Inhibitors of Influenza NS1 Protein Function. 0.4% of 270,000 active. Potency, µM (doses to about 46.1 µM), for inactives: at the top dose activity, positive = more growth; further: potency means the concentration at half of the fitted maximal effect; actives are rising curves; nearly all actives have a fitted effect of over 50% in size
#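 Read-out: OD600 growth recovery of NS1-expressing budding yeast. Cells grown overnight at 30C in -URA glucose medium, washed, resuspended and diluted 1:100 in 2% galactose assay medium, pH 6.0. Same strain lacking NS1 served as positive control.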
# Pf growth 48h: Primary qHTS for delayed death inhibitors of the malarial parasite plastid, 48 hour incubation; 5.9% of 310,000 active; P. falciparum luciferase growth in erythrocytes, 48 h; Potency, µM (top dose mostly 28.7 µM), for the others: top-dose activity change, negative = inhibition, hits mostly inhibitors; active means well fitted inhibition curve with a large enough effect; inconclusive means small, poorly fitted or top-dose-only effect, or another doubt; inactive means no such curve, though single readings can be large or run the other way; further: potency means the concentration at half of the fitted maximal effect; on the % scale 0 is the no-effect control and ±100 the full control effect
#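 Parasite viability was followed by luminescence of a genomically integrated firefly luciferase. Cultures held 0.1% parasitemia at 2% hematocrit (final), incubated under 5% CO2 at 37 C.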
# The depositor's hits bear a star; ? = inconclusive; . = no result shown; ! = not active in a repeat. Unless noted, the call rests on the fitted dose curve.
SMILES,Cycloheximide cs,SARS PLpro yeast,Pf growth 96h,Shiga inhibitor,NS1 inh,Pf growth 48h
O=C(Nc1c2c(nn1-c1ccc(F)cc1)CS(=O)(=O)C2)c1ccc(Br)o1,-3.5,3.8%,?,-7.2,-0.3%,11.7µM*
N/C(=N\OC(=O)COc1ccc(Cl)cc1Cl)c1cccnc1,53.6*,5.4%,1.8%,78.0*,6.4%,176.0%
Cc1ccc(-c2[nH]nc3c2C(c2ccccc2OC(=O)N2CCOCC2)C(C#N)=C(N)O3)cc1 (configuration not stated),17.3,-4.4%,10.4µM*,42.0,-132.1%,?
COc1ccc(S(=O)(=O)N2CC(C)N(C(=O)N(C)C)C2C)cc1 (configuration not stated),-12.8,3.0%,19.4%,-9.2,-0.9%,9.2%
COc1ccc(-n2nc(C(=O)NCC(=O)NCCCN3CC(C)CC(C)C3)c3ccccc3c2=O)cc1OC (configuration not stated),-3.3,0.9%,-0.9%,-13.3,14.3%,-3.7%
Clc1ccc(C(Cn2ccnc2)OCc2c(Cl)cccc2Cl)c(Cl)c1 (configuration not stated),.,.,2.94µM*,.,.,2.33µM*
Cc1cc(Br)ccc1NC(=O)CNC(=O)Cc1ccc(S(=O)(=O)N2CCOCC2)s1,.,1.1%,?,.,.,-16.1%
Clc1cccc(OCCCn2ccnc2)c1,1.8,-2.3%,?,-1.2,-4.8%,-9.4%
Cc1ccc(C)c2[nH]c(=O)c(CN(Cc3ccco3)C(=S)NCC3CCCO3)cc12 (configuration not stated),-2.5,-1.3%,0.0%,-18.9,7.2%,?
CCOc1ccc(-c2nc(S(=O)(=O)c3ccccc3)c(NC)o2)cc1,-3.7,-5.1%,?,-7.3,7.5%,2.7%
CC(=O)NC(CC(=O)OCC(=O)Nc1ccc2c(c1)OCO2)c1ccccc1 (configuration not stated),1.3,-2.0%,21.2%,19.2,4.7%,19.8%
COc1ccc(-c2nc(CCl)cs2)cc1OC,29.1*,-1.3%,?,44.9*,.,10.8%
CCN(CC)C(=O)CSc1n[nH]c(=O)n1CCc1ccccc1,-5.5,0.9%,0.4%,-0.5,-3.2%,-2.1%
CC(=O)c1ccc(N2CCc3ccccc3C2)c([N+](=O)[O-])c1,30.4*,-1.2%,86.1%,76.1*,0.7%,91.7%
COc1cccc(-c2nc(CCl)cs2)c1,36.8*,0.5%,35.4%,56.9*,.,-15.0%
COc1ccc(-n2nc3c(c2NC(=O)C(C)Oc2ccccc2)CS(=O)(=O)C3)cc1 (configuration not stated),-6.2,13.1%,9.28µM*,2.6,16.1%,0.2%
CC(C)CC(=O)Nc1cccc(C(C)O)c1 (configuration not stated),2.0,0.9%,32.6%,-7.1,.,10.6%
COc1ccc(-c2nc(-c3ccc(O)cc3O)cs2)cc1OC,29.9*,-4.7%,?,54.8*,-30.6%,-14.7%
COc1ccc(-c2nc(CSCC(=O)NCCCN3CCCC3=O)c(C)o2)cc1OC,-3.1,-2.1%,9.6%,-8.1,11.6%,8.5%
CCCCCCNC(=O)N[C@@H](C(=O)NCCC[C@H]1CN2C(=NC[C@@H]2Cc2ccccc2)N1CCc1cccc(OC)c1)C(C)C,0.4,-6.5%,1.31µM*,-10.3,-5.9%,13.1µM*
Cc1cccc(/C(N)=N/OC(=O)COc2ccc(Cl)cc2)c1,-3.0,-4.7%,2.94µM*,17.5,.,?
O=C(CN1C(=O)NC2(CCCC2)C1=O)N1CCc2ccccc2C1,19.8,-1.6%,26.3%,38.3,.,30.1%
Cc1cc(C)[n+]2n1C(=O)C(c1ccccc1)=C2[O-],32.8*!,-0.1%,119.6%,57.2,-27.5%,71.8%
COC(=O)C(CC(=O)c1ccc(Br)cc1)n1cccn1 (configuration not stated),-1.9,0.4%,-29.3%,-4.8,8.3%,-2.2%
COc1ccc(C2CC(=O)c3cnc(NC(=O)c4ccccc4OC)nc3C2)c(OC)c1 (configuration not stated),-0.9,-13.5%,9.28µM*,5.7,-60.6%,?
SMILES,Cycloheximide cs,SARS PLpro yeast,Pf growth 96h,Shiga inhibitor,NS1 inh,Pf growth 48h
COC(=O)Cc1c(C)c2ccc(OCC(=O)NC3CCS(=O)(=O)C3)cc2oc1=O (configuration not stated),-1.4,-2.1%,0.8%,-3.1,-5.9%,14.4%
CC1CCN(c2ccc(NC(=O)Cn3c(=O)oc4ccccc43)cc2)CC1,2.4,-15.3%,?,-7.3,17.2%,20.9%
Cc1cc2c(C(C)C)c(O)c(O)c(C=O)c2c(O)c1-c1c(C)cc2c(C(C)C)c(O)c(O)c(C=O)c2c1O,0.8,10µM*,5.22µM*,6.9,0.355µM*!,13.1µM*
COc1ccc(-c2csc(-c3ccc(O)cc3)n2)cc1,51.7*,5.2%,2.9%,73.1*,-1.6%,69.4%
N#C/C(=C\C=C\c1ccccc1[N+](=O)[O-])c1nc(-c2ccc3c(c2)OCO3)cs1,-1.1,5.5%,28.1%,-4.2,16.2%,19.5%
O=C(CCc1cn2ccccc2n1)NC1CCCc2c1cnn2-c1ccccc1F (configuration not stated),-0.4,-4.6%,13.1µM*,-8.0,-5.7%,-19.2%
N/C(=N\OC(=O)COc1ccc(Cl)cc1)c1ccc(Cl)cc1,1.5,16.0%,38.5%,10.7,11.3%,10.6%
Cc1ccc(C(=O)Nc2ccccc2N2CCCCC2)cc1[N+](=O)[O-],-2.5,0.9%,?,8.3,.,-18.0%
Cc1ccc2c(COC(=O)c3n[nH]c4ccccc34)cc(=O)oc2c1,31.6*,?,-9.1%,78.3*,-0.9%,79.6%
CCCS(=O)(=O)N1CCC(C(=O)NCCCOCC)CC1,-3.8,2.6%,14.7µM*,6.4,-2.3%,40.2%
COc1ccc(/C(C)=N/NC(=O)c2cc(C)[nH]n2)c(OC)c1,10.1,14.0%,?,24.1,-3.6%,-18.6%
CCc1ccc(-c2nc(CCl)cs2)cc1,36.8*,19.7%,166.7%,90.0*,-0.4%,178.0%
COc1ccc(OC)c(CN2CCN(Cc3cccc4ccccc34)CC2)c1,-0.3,3.6%,-7.8%,-9.2,.,?
Cc1ccc2[nH]c(=O)c(-c3nc4cc(C)ccn4c3NCc3ccco3)cc2c1,23.9*,3.3%,51.5%,22.8,-13.0%,23.4%
CCN(CC)C(=O)Cn1ccc(NC(C)=O)nc1=O,-3.0,0.8%,?,3.2,-2.9%,2.8%
CNC(=S)N(CCc1c(C)[nH]c2ccc(C)cc12)Cc1cccs1,-5.4,0.5%,?,-7.8,.,?
COc1ccc(N2CC(O)=C(c3nc(-c4ccccc4)cs3)C2=N)cc1,-2.1,-2.5%,0.465µM*,-8.0,-3.5%,?
C[C@H](CO)N1C[C@H](C)[C@@H](CN(C)C(=O)Nc2ccc3c(c2)OCO3)Oc2ccc(NC(=O)CCC(F)(F)F)cc2C1=O,.,0.8%,.,.,.,.
O=C(CCNC(=O)c1ccccc1Cl)NCCc1ccc(C(F)(F)F)cc1,5.8,-1.5%,11.2%,-3.0,-46.4%,10.4%
CCCCCN1C2=NCCN2c2ccccc21,-4.0,1.4%,8.28µM*,-6.9,1.8%,?
